Measurements as given in PubChem BioAssay AID1159580 (chemical genetic matrix, 2015).
Where “and” joins values, the source holds several entries; their conditions need not be identical. Equal values may be shown once. Out of some 5,500 compounds screened, about 2,000 (36%) were called active. Another 18% or so got no clear call; they are omitted. Rule as the data show it: active = normalized growth mostly below about 0.91 (no sharp cut-off); inconclusive = no clear call, values can overlap the other calls; inactive = mostly above about 0.92. The list shows a part of the results.

Experiment: chemical genetic growth profiling, strain panel (AID 1159580);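 also: tested at 20 µM; growth read once vehicle control cultures reached saturation at 30 °C; 1 = growth at the plate median or of vehicle wells; lower values mean less growth of the strain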
Settings: S. cerevisiae deletion strains, growth OD

Measured: normalized growth

CC(=O)CC(c1ccccc1)c1c(O)c2ccccc2oc1=O (configuration not stated)
inactive: locus YAL013W, strain DEP1, active compounds read low 1.01 | locus YAL021C, strain ccr4, active compounds read low 1.01 | locus YAL026C, strain drs2, active compounds read low 0.991 | locus YAL030W, strain snc1, active compounds read low 0.991 | locus YBL061C, strain skt5, active compounds read low 0.998 | locus YBR009C, strain hhf1, active compounds read low 1 | locus YBR021W, strain FUR4, active compounds read low 0.996 | locus YBR023C, strain chs3, active compounds read low 0.996 | locus YBR171W, strain sec66, active compounds read low 0.991 | locus YBR229C, strain ROT2, active compounds read low 1 | locus YBR231C, strain swc5, active compounds read low 1 | locus YBR279W, strain paf1, active compounds read low 0.993 | locus YCL011C, strain gbp2, active compounds read low 0.999 | locus YCL016C, strain dcc1, active compounds read low 0.994 | locus YCL029C, strain bik1, active compounds read low 1.03 | locus YCL061C, strain MRC1, active compounds read low 1 | locus YCL069W, strain vba3, active compounds read low 1 | locus YCR088W, strain abp1, active compounds read low 1 | locus YDL005C, strain med2, active compounds read low 0.999 | locus YDL035C, strain GPR1, active compounds read low 1.02 | locus YDL040C, strain nat1, active compounds read low 0.994 | locus YDL074C, strain BRE1, active compounds read low 1.02 | locus YDL101C, strain DUN1, active compounds read low 1.02 | locus YDL134C, strain PPH21, active compounds read low 1.01 | locus YDL185W, strain tfp1, active compounds read low 1.01 | locus YDL192W, strain arf1, active compounds read low 1.02 | locus YDR001C, strain nth1, active compounds read low 0.993 | locus YDR069C, strain doa4, active compounds read low 1 | locus YDR101C, strain arx1, active compounds read low 1.02 | locus YDR137W, strain rgp1, active compounds read low 0.867 | locus YDR150W, strain NUM1, active compounds read low 1.01 | locus YDR159W, strain sac3, active compounds read low 1.02 | locus YDR162C, strain NBP2, active compounds read low 1.03 | locus YDR195W, strain ref2 1.01 | locus YDR297W, strain sur2, active compounds read low 1 | locus YDR318W, strain mcm21, active compounds read low 1.03 | locus YDR334W, strain swr1, active compounds read low 1 | locus YDR335W, strain msn5, active compounds read low 1.01 | locus YDR388W, active compounds read low 1 | locus YDR392W, strain spt3, active compounds read low 0.966 | locus YDR502C, strain sam2, active compounds read low 1.01 | locus YEL003W, strain gim4, active compounds read low 1.01 | locus YEL037C, strain rad23, active compounds read low 0.999 | locus YEL061C, strain CIN8 (second series), active compounds read low 0.999 | locus YEL061C, strain CIN8, active compounds read low 1.01 | locus YER015W, strain faa2, active compounds read low 0.987 | locus YER016W, strain bim1, active compounds read low 0.993 | locus YER110C, active compounds read low 1.03 | locus YER111C, strain swi4, active compounds read low 0.999 | locus YER155C, strain BEM2 (second series), active compounds read low 1.01 | locus YER155C, strain BEM2, active compounds read low 1 | locus YER167W, strain BCK2, active compounds read low 1.03 | locus YFR010W, strain ubp6, active compounds read low 1.01 | locus YGL078C, strain dbp3, active compounds read low 1.01 | locus YGL086W, strain mad1, active compounds read low 1.03 | locus YGL167C, strain pmr1, active compounds read low 0.986 | locus YGL173C, strain kem1, active compounds read low 1 | locus YGL227W, strain vid30, active compounds read low 0.988 | locus YGL240W, strain doc1, active compounds read low 1 | locus YGL248W, strain PDE1, active compounds read low 1.01 | locus YGL253W, strain hxk2, active compounds read low 1 | locus YGR078C, strain PAC10, active compounds read low 1.02 | locus YGR135W, strain pre9, active compounds read low 1.02 | locus YGR229C, strain SMI1, active compounds read low 1.02 | locus YGR252W, strain gcn5, active compounds read low 1.06 | locus YHR013C, strain ard1, active compounds read low 1.03 | locus YHR027C, strain rpn1, active compounds read low 0.994 | locus YHR030C, strain SLT2, active compounds read low 1.01 and 0.993 | locus YHR079C, strain IRE1 (second series), active compounds read low 1.01 | locus YHR079C, strain IRE1, active compounds read low 0.982 | locus YHR094C, strain hxt1, active compounds read low 1.02 | locus YHR129C, strain ARP1, active compounds read low 1 | locus YHR142W, strain chs7, active compounds read low 1.01 | locus YHR200W, strain rpn10, active compounds read low 1.02 | locus YIL066C, strain RNR3, active compounds read low 1.02 | locus YIL073C, strain SPO22, active compounds read low 1.1 | locus YIL125W, strain kgd1, active compounds read low 1.01 | locus YIR030C, strain dcg1, active compounds read low 1.02 | locus YJL092W, strain hpr5, active compounds read low 0.996 | locus YJL095W, strain BCK1 (second series), active compounds read low 0.992 | locus YJL095W, strain BCK1, active compounds read low 1.01 and 0.973 | locus YJL115W, strain asf1, active compounds read low 1 | locus YJL129C, strain trk1, active compounds read low 1.02 | locus YJL134W, strain LCB3, active compounds read low 1 | locus YJL154C, strain vps35, active compounds read low 0.995 | locus YJL164C, strain tpk1, active compounds read low 1.01 | locus YJL166W, strain qcr8, active compounds read low 1.01 | locus YJL168C, strain set2, active compounds read low 1 | locus YJL187C, strain SWE1 (second series), active compounds read low 1.02 | locus YJL187C, strain SWE1, active compounds read low 0.989 | locus YJR043C, strain POL32, active compounds read low 1.03 | locus YJR066W, strain TOR1, active compounds read low 0.925
